From the supplement of paper PMC12645437, “Orthogonal IMiD-Degron Pairs Induce Selective Protein Degradation in Cells” (ACS Chemical Biology, 2025)
Over roughly 8,300 sequences, “log2 fold change of degron read counts, EGFP-low vs EGFP+ sorted cells (limma voom), compound-induced degradation” has its median near -1.1; the highest 2% begin near 3.2. The full list was thinned out, with the highest values kept by preference.

T1: CRBN, Q96SW2
T1 chain: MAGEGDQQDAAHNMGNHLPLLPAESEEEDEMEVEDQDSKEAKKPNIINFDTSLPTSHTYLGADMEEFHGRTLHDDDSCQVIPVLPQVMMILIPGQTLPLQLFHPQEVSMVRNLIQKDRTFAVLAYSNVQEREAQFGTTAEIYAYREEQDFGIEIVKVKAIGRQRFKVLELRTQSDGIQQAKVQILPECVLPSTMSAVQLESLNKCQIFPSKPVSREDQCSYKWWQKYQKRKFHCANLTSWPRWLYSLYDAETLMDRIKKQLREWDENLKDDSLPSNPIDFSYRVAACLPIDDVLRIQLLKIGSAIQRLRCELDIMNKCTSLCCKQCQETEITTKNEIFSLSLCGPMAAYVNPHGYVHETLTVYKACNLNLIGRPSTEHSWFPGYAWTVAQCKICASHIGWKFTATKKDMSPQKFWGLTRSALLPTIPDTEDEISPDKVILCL

B1: 46F_47M_49N_50I_52G_53A_54S_55F_67L_, Q9UKT9 (peptide)
chain: FMCNICGASFTQKGNLLRHIKL
B2: 46F_47Y_49N_50I_52G_53A_54S_55F_67L_, Q9UKT9 (peptide)
chain: FYCNICGASFTQKGNLLRHIKL
B3: 46F_47A_49N_50I_52G_53A_54S_55F_67L_, Q9UKT9 (peptide)
chain: FACNICGASFTQKGNLLRHIKL
B4: 46F_47N_49N_50I_52G_53A_54S_55F_67L_, Q9UKT9 (peptide)
chain: FNCNICGASFTQKGNLLRHIKL
B5: 46F_47Q_49N_50I_52G_53A_54S_55F_67L_, Q9UKT9 (peptide)
chain: FQCNICGASFTQKGNLLRHIKL
B6: 46F_47W_49N_50I_52G_53A_54S_55F_67L_, Q9UKT9 (peptide)
chain: FWCNICGASFTQKGNLLRHIKL
B7: 46F_47H_49D_50V_52G_53A_54F_55F_67L_, Q9UKT9 (peptide)
chain: FHCDVCGAFFTQKGNLLRHIKL
B8: 46F_47K_49N_50I_52G_53A_54K_55F_67L_, Q9UKT9 (peptide)
chain: FKCNICGAKFTQKGNLLRHIKL
B9: 46F_47R_49S_50V_52G_53H_54F_55F_67L_, Q9UKT9 (peptide)
chain: FRCSVCGHFFTQKGNLLRHIKL
B10: 46F_47V_49E_50I_52G_53H_54L_55F_67L_, Q9UKT9 (peptide)
chain: FVCEICGHLFTQKGNLLRHIKL
B11: 46F_47E_49N_50I_52G_53A_54L_55F_67L_, Q9UKT9 (peptide)
chain: FECNICGALFTQKGNLLRHIKL
B12: 46F_47Q_49D_50V_52G_53A_54F_55F_67L_, Q9UKT9 (peptide)
chain: FQCDVCGAFFTQKGNLLRHIKL
B13: 46F_47Y_49D_50Q_52G_53A_54Q_55F_67L_, Q9UKT9 (peptide)
chain: FYCDQCGAQFTQKGNLLRHIKL
B14: 46L_47M_49P_50I_52G_53F_54Y_55C_67L_, Q9UKT9 (peptide)
chain: LMCPICGFYCTQKGNLLRHIKL
B15: 46L_47Q_49P_50I_52G_53F_54Y_55C_67L_, Q9UKT9 (peptide)
chain: LQCPICGFYCTQKGNLLRHIKL
B16: 46L_47D_49P_50I_52G_53F_54Y_55C_67L_, Q9UKT9 (peptide)
chain: LDCPICGFYCTQKGNLLRHIKL
B17: 46L_47F_49P_50I_52G_53F_54Y_55C_67L_, Q9UKT9 (peptide)
chain: LFCPICGFYCTQKGNLLRHIKL
B18: 46L_47I_49P_50I_52G_53F_54Y_55C_67L_, Q9UKT9 (peptide)
chain: LICPICGFYCTQKGNLLRHIKL
B19: 46L_47V_49P_50I_52G_53F_54Y_55C_67L_, Q9UKT9 (peptide)
chain: LVCPICGFYCTQKGNLLRHIKL
B20: 46L_47C_49P_50I_52G_53F_54Y_55C_67L_, Q9UKT9 (peptide)
chain: LCCPICGFYCTQKGNLLRHIKL
B21: 46L_47H_49P_50I_52G_53F_54Y_55C_67L_, Q9UKT9 (peptide)
chain: LHCPICGFYCTQKGNLLRHIKL
B22: 46L_47A_49P_50I_52G_53F_54Y_55C_67L_, Q9UKT9 (peptide)
chain: LACPICGFYCTQKGNLLRHIKL
B23: 46L_47G_49P_50I_52G_53F_54Y_55C_67L_, Q9UKT9 (peptide)
chain: LGCPICGFYCTQKGNLLRHIKL
B24: 46L_47S_49P_50I_52G_53F_54Y_55C_67L_, Q9UKT9 (peptide)
chain: LSCPICGFYCTQKGNLLRHIKL
B25: 46L_47W_49P_50I_52G_53F_54Y_55C_67L_, Q9UKT9 (peptide)
chain: LWCPICGFYCTQKGNLLRHIKL

Biological target: T1, CRBN, Q96SW2
Experiment: log2 fold change of degron read counts, EGFP-low vs EGFP+ sorted cells (limma voom), compound-induced degradation; higher = more compound-induced degradation of the degron-EGFP fusion; degrons are variants of IKZF1/3 zinc finger 2; compound dose not given here
Conditions: Jurkat, 18 h
Protocol: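 Pooled library of 8380 IKZF3 ZF2 degron mutants (positions 146-167 varied within the IKZF3 130-189 degron; only the varied core is printed, flanks not printed) fused to EGFP with IRES-mCherry, lentivirally expressed in Jurkat cells. mCherry+ cells were treated with one IMiD compound for 18 h (dose not stated) and FACS-sorted into EGFP-low and EGFP+ populations. Degron sequences were counted by NGS, and log2FC (EGFP-low vs EGFP+) was estimated by limma voom over 3 biological replicates.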

[1] = compound: compound 19 (5-tert-butyl-thalidomide)
[2] = compound: compound 22 (5-morpholino-thalidomide)
[3] = compound: compound 33 (diphenyl IMiD analogue)
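Further: pooled lentiviral library of zinc finger degron-EGFP fusions in mCherry-positive Jurkat cells, FACS-sorted after compound exposure, with degron abundance counted by next-generation sequencing.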

Row | Sequence | log2 fold change of degron read counts [1] | log2 fold change of degron read counts [2] | log2 fold change of degron read counts [3] | log2 fold change of degron read counts (compound: thalidomide)
1 | B1 | -0.622 | 0.367 | 2.22 | 0.902
2 | B2 | 2.45 | 2.95 | 1.49 | -0.148
3 | B3 | 2.29 | 2.03 | 0.254 | 0.112
4 | B4 | 1.49 | 0.652 | 0.369 | -0.42
5 | B5 | 0.609 | 1.43 | 1.22 | 3.34
6 | B6 | 2.6 | 3.54 | 1.69 | 0.481
7 | B7 | -1.48 | -1.49 | -1.88 | -2.83
8 | B8 | -2.4 | -3.54 | -2.58 | -2.17
9 | B9 | -2.15 | -2.33 | -2.44 | -1.78
10 | B10 | -3.22 | -3.09 | -2.38 | -2.39
11 | B11 | -3.14 | -2.25 | -0.0305 | 0.62
12 | B12 | -2.75 | -1.91 | -0.307 | 0.0287
13 | B13 | 0.267 | 1.09 | -0.551 | -2.11
14 | B14 | 0.482 | 1.27 | 2.88 | 2.19
15 | B15 | 1 | 1.74 | 2.07 | 3.47
16 | B16 | -0.0305 | -0.355 | 1.46 | 2.28
17 | B17 | 2.88 | 2.73 | 2.34 | 1.76
18 | B18 | 0.5 | 1.72 | 1.99 | 2.39
19 | B19 | 1.01 | 2.39 | 2.2 | 2.84
20 | B20 | 1.68 | 2.29 | 3.16 | 3.24
21 | B21 | 2.56 | 2.82 | 2.85 | 2.7
22 | B22 | 3.56 | 2.79 | 2.52 | 2.89
23 | B23 | 3.53 | 2.7 | 2.46 | 2.1
24 | B24 | 2.68 | 2.68 | 2.92 | 2.93
25 | B25 | 2.78 | 3.23 | 2.86 | 2
